Our source for the outcome and AC50 values is PubChem BioAssay (EPA / NIEHS).

Molecules are shown by their SMILES. The source holds several records for some structures; these can differ, active in one and inactive in another. The source made the active and inactive calls. Rule for the calls: active = hit-call score of the fitted dose curve at least 0.9, where 1 is the maximum; inactive = score below 0.9.

By AC50 is commonly meant the concentration at which the activity in the assay is half-maximal.

The nature of the assay: ATG_CMV_CIS: Attagene CIS-FACTORIAL HepG2 Assay for human CMV (Internal Marker) (AID 2282928).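 Note: endpoint acts as a background internal control marker rather than a target.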 The settings on record: HepG2 CMV promoter reporter, transcription factor profiling; actives raise or lower the signal. The method, then: ATG_CIS is a cell-based, multiplexed-readout assay that uses HepG2, a human liver cell line, with measurements taken at 24 hours after chemical dosing in a 24-well plate.ATG_CMV_CIS is one of 52 assay component(s) measured or calculated from the ATG_CIS assay. It is designed to make measurements of mRNA induction, a form of inducible reporter, as detected with fluorescence intensity signals by Reverse transcription polymerase chain reaction (RT-PCR) and Capillary electrophoresis technology.Data from the assay component ATG_CMV_CIS was analyzed into 1 assay endpoint. This assay endpoint, ATG_CMV_CIS, was analyzed with bidirectional fitting relative to DMSO as the negative control and baseline of activity. Using a type of inducible reporter, measures of mRNA for gain or loss-of-signal activity can be used to understand the background control at the transcription factor-level as they relate to the gene . Furthermore, this assay endpoint can be referred to as a secondary readout, because this assay has produced multiple assay endpoints where this one serves a background control function. To generalize the intended target to other relatable targets, this assay endpoint is annotated to the background measurement intended target family, where the subfamily is internal marker.
Human liver HepG2 cells are transiently transfected with multiple reporter transcription units (MRTUs) in 6-well plates using FuGene 6 reagent (Roche; 3 ml FuGene/1 mg DNA). The MRTU constructs are regulated by a cis-regulating element (promoter). […] A major difference between the CIS and TRANS system is that in CIS activities of endogenous TFs are measured, whereas the TRANS assay evaluates changes in activities of exogenous, chimeric NR-Gal4 proteins. […] At the end of 24 hour incubation, total RNA was isolated using TriZol reagent (Invitrogen). The isolated RNA is then reverse-transcribed using oligo(dT) primer and Mo-MLV reverse transcriptase (Invitrogen) with DNAse I (Ambion) treatment for 30 min. The one-tenth of the produced cDNA was amplified by PCR using Taq DNA polymerase (Invitrogen) and two reporter sequence-specific primers. The PCR products were fluorescently labeled by primer extension with 6-arboxyfluorescein (6-FAM) 5'-labeled reporter sequence-specific primer (2 min at 95 C, 20 s at 68 C and 10 min at 72 C) and these products were digested with 5U of HpaI (New England Biolabs) for 2h at 37 C. The fragments were purified using Qiaquick PCR columns (Qiagen), analyzed on an ABI 3130xL genetic analyzer (Applied Biosystems) with peak positions identified by using a set of X-rhodamine (ROX)-labeled MapMarker1000 molecular weight standards (BioVentures). The raw capillary electrophoresis data was processed using Attagraph software (Attagene).
Turning to `O=C(Nc1cccc([N+](=O)[O-])c1)c1cc2ccccc2cc1O`, the result was inactive.
As to `CCCCCCCCCCCC[N+](C)(C)Cc1ccccc1`, the result was inactive and the AC50 was 14.5 µM (active).
Consider `Cc1ccc(C)c(S(=O)(=O)O)c1`, for which the result was inactive.
Still for that read-out and setting: to `Cc1ccc(S(=O)(=O)O)cc1` belongs “inactive”.
With `COc1ccccc1NC(=O)c1cc2ccccc2cc1O`, the AC50 is 100 µM (active).
For `CCCCC(CC)C(=O)O` (stereo not given), the compound was classed as inactive.
Take `O=C1OC2(c3ccccc31)c1cc(I)c(O)c(I)c1Oc1c2cc(I)c(O)c1I`: the AC50 is 40.5 µM (active) and the compound was called inactive.
As to `NCc1cccc(CN)c1`, the result was inactive.
Same read-out and setting: to `FC(F)(F)C1(F)C(F)(F)C(F)(F)C(F)(F)C(F)(C(F)(F)F)C1(F)F` (stereo not given) belongs “inactive”; to `CCCCCCCCCCCCCCC`, “inactive”; to `O=C(NCc1ncc(C(F)(F)F)cc1Cl)c1c(Cl)cccc1Cl`, “inactive”.
On to `O=C1OC(=O)c2cc(-c3ccc4c(c3)C(=O)OC4=O)ccc21`, for which the compound was classed as inactive.
Still for that read-out and setting: to `CCOCCOCC` belongs “inactive”; to `CCCCCCCCC(C)=O`, “inactive”.
`O=C(O)CCC(F)(F)C(F)(F)C(F)(F)C(F)(F)C(F)(F)C(F)(F)F`: the compound was classed as inactive.
Still for that read-out and setting: as for `CCOC(=O)CN[C@@H](C(=O)N1CC[C@H]1C(=O)NCc1ccc(/C(N)=N/O)cc1)C1CCCCC1`, the entry is “inactive”; as for `CNNCc1ccc(C(=O)NC(C)C)cc1`, “inactive”; as for `C=CCOCC(CO)(CO)CO`, “inactive”.
Turning to `C[N+](C)(CCCNS(=O)(=O)CCC(F)(F)C(F)(F)C(F)(F)C(F)(F)C(F)(F)C(F)(F)F)CC(=O)[O-]`, the outcome was inactive.
On the same count and under the same terms, to `c1cc[nH]c1` belongs “inactive”.
For the compound `C=COC(=O)C(C)(C)CCCCCC`, the AC50 was 159 µM (active).
Take `CC[N+](CC)(CC)Cc1ccccc1`: the compound was called inactive.
On to `CC(C)C=O`, for which the call was inactive and the AC50 was 87.6 µM (active).
Take `CCOC=O`: the call was inactive.
`Cn1sccc1=O`: the AC50 was 190 µM (active).
In the case of `O=C(O)c1cccc(C(=O)O)n1`, the compound was classed as inactive.
The same measure, in the same setting: to `O=C(O)C(F)(F)OC(F)(F)C(F)(F)OC(F)(F)C(F)(F)OC(F)(F)C(F)(F)C(F)(F)C(F)(F)F` belongs “inactive”; to `O=C(F)C(F)(F)C(F)(F)C(F)(F)C(F)F`, “inactive”.
Same read-out and setting: as for `O=C(O)CN(CCCN(CC(=O)O)CC(=O)O)CC(=O)O`, the entry is “inactive”.
On the same count and under the same terms, to `C=CC(=O)OCCC(F)(F)C(F)(F)C(F)(F)C(F)(F)C(F)(F)C(F)(F)F` belongs “inactive”; to `FC(F)(F)N1C(F)(F)C(F)(F)OC(F)(F)C1(F)F`, “inactive”.
With `O=C(OC(=O)C(F)(F)C(F)(F)F)C(F)(F)C(F)(F)F`, the compound was classed as inactive.
In the case of `COC1=CC(=O)C[C@@H](C)[C@]12Oc1c(Cl)c(OC)cc(OC)c1C2=O`, the AC50 was 138 µM (active).
Take `Oc1c(Cl)cc(Cl)cc1Sc1cc(Cl)cc(Cl)c1O`: the outcome was inactive.
Consider `CCC(=O)C=Cc1ccc(OC)cc1`, for which the result was inactive.
On to `FC(F)=C(F)C(F)(F)C(F)(F)C(F)(F)C(F)F`, for which the outcome was inactive.
Same read-out and setting: to `CCCCCCC(C)(C)C(=O)O` belongs “inactive”.
